Bioassay records: PubChem BioAssay, ICCB-Longwood Screening Facility, Harvard Medical School
MgrA DNA FP: modulators of Staphylococcus aureus MgrA DNA binding | inhibition, % (concentration not given with the values) | actives 0.13% (n = 84,000) | fluorescence polarization; in the data active = inhibition above about 30%, passing the limit was not always enough;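 also: higher means less MgrA bound to DNA so lower polarization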
Each line names hits and unclear results; the compound was inactive in the other large screens. The entries come from a sample that favours hits as a whole.

O=C1c2ccccc2C(=O)c2c1cccc2-c1cccc2c1C(=O)c1ccccc1C2=O	none
COc1ccc(N(C)C(=S)Nc2ccc3nc(-c4ccco4)c(-c4ccco4)nc3c2)cc1	MgrA DNA FP 60
CCc1ccc(N(CC(=O)NCC2CCCO2)S(C)(=O)=O)cc1 (stereo not drawn)	none
CN(C)c1ccc2c3c(cccc13)C(=O)N(c1nc3ccccc3[nH]1)C2=O	none
O=C(O)CCN1C(=O)/C(=C/c2ccco2)SC1=S	MgrA DNA FP 51.4
O=C(NC(Nc1ccc(Cl)cc1)C(=O)c1ccccc1)c1ccccc1 (stereo not drawn)	none
COC(=O)C(Cc1c[nH]c2ccccc12)NC(=O)C12CC3CCC1CC(C3)C2 (stereo not drawn)	none
O=C(/C=C/c1ccccc1)/C=C/c1ccco1	none
Cc1ccccc1/C=C1\Sc2ccccc2N(CC(=O)NC(C)c2ccccc2)C1=O (stereo not drawn)	none
CCSc1ccc2c3c(cccc13)C(=O)N(NCCO)C2=O	none
O=c1[nH]nc(CSCc2csc(-c3ccccc3)n2)[nH]1	none
COc1ccc2c3c(cccc13)C(=O)CC2	MgrA DNA FP 69.0
O=c1c(-c2ccc(Oc3ccccc3)cc2)[n+]([O-])c2ccccc2n1O	none
O=C(NC1CCCC1)C(c1cccs1)N(Cc1ccccc1)C(=O)C(F)(F)F (stereo not drawn)	none
O=C(O)c1cccc(-c2ccc(/C=c3/sc4nc5ccccc5n4c3=O)o2)c1	MgrA DNA FP 43.8
COC(=O)c1ccsc1N	MgrA DNA FP 70.7
CC1CCN(Cc2nc(-c3cc(C(F)(F)F)cc(C(F)(F)F)c3)no2)CC1	none
COC(=O)c1cc(OCC(F)(F)F)ccc1OCC(F)(F)F	none
O=C(O)C=Cc1ccc(O)c(O)c1	none
O=C(NCCO)c1ccc2nc(-c3ccco3)c(-c3ccco3)nc2c1	none
COC(=O)c1ccc2c3c(cccc13)CC2	none
COc1ccc(/C=C2/N=C(c3ccc([N+](=O)[O-])cc3)OC2=O)cc1Br	none
O=C(c1ccccc1)c1ccc2nc(-c3ccco3)c(-c3ccco3)nc2c1	MgrA DNA FP 63
CN(Cc1ccccc1)Cc1ccccc1O	none
Cc1ccc(-c2nn(-c3ccccc3)cc2/C=C2\SC(=S)N(CCCC(=O)O)C2=O)cc1	MgrA DNA FP 99
CCOc1cccc(=O)c2c(C)n(-c3ccc(OC)cc3)c(C)c12	none
CN(C)Cc1cc(O)c(CN(C)C)cc1O	MgrA DNA FP 54.6
CCOC(=O)CCc1c(CC(=O)OCC)c[nH]c1/C=N/O	MgrA DNA FP 61
Cc1ccnc(NC(=O)c2ccc3c(c2)C(=O)N(Cc2ccco2)C3=O)c1	MgrA DNA FP 30
CC(C)(C)c1ccc(CNc2ccccn2)cc1	none
COc1cccc(NC(=S)Nc2ccc(N(C)C)cc2)c1	none
COc1cc(/C=C2/C(=O)N(c3ccc(F)cc3)N=C2C)ccc1OCc1ccc(F)cc1	none
CCOc1cc(/C=C/c2ccccc2OC)cc(=O)c2c(C)oc(C)c12	none
COc1ccc(C(F)(F)F)cc1NC(C)=O	none
O=C(NCCSCc1ccco1)Nc1cc(Cl)cc(Cl)c1	none
O=C(O)c1ccc(COCOCc2ccc(C(=O)O)o2)o1	none
O=C1c2ccccc2C(=O)c2c(NC3CCCCC3)ccc(Nc3ccc(Oc4ccccc4)cc3)c21	none
CCOc1cccc(=[O+]CC)c2c(C)oc(C)c12	MgrA DNA FP 63
CN(C)Cc1ccccc1C(O)c1ccccc1 (stereo not drawn)	none
O=C(O)c1cc(N2N=C(C(F)(F)F)/C(=C/c3ccc(-c4ccccc4)o3)C2=O)ccc1Cl	MgrA DNA FP 58
COC(=O)C1=C(C)N=C2SC(C#N)=C(N)N2C1c1ccccc1 (stereo not drawn)	none
NC(=O)COC(=O)c1ccc(Cl)cc1N	none
COc1cccc2c1C(=O)c1c(O)c3c(c(O)c1C2=O)C[C@@](O)(C(=O)CO)C[C@@H]3O[C@H]1C[C@H](N)[C@H](O)[C@H](C)O1	MgrA DNA FP active
Cc1nc(N2CCSCC2)ncc1S(=O)(=O)c1ccc(Cl)cc1	none
Cc1cc2ncc(C(=O)O)c(C)n2n1	none
CNC(=S)Nc1ccc(C)cc1	none
Cc1ncc(CSc2ccccn2)c(CO)c1O	none
CN(C)/C=C/C=C/c1cc(=O)cc(/C=C/C=C/N(C)C)o1	MgrA DNA FP 99.7
CCOC(=O)COc1c(Cl)cc(/C=C2/N=C(c3ccco3)OC2=O)cc1OCC	none
CC1(C)CC(=O)C2=C(C1)OC(N)=C(C#N)C2c1ccccc1 (stereo not drawn)	none
O=C1/C(=C/c2ccco2)SC(=S)N1CCc1ccccc1	none
O=C(O)CC(c1ccsc1)n1cccc1 (stereo not drawn)	none
CC1SCC(NC(=O)c2ccccc2)CS1 (stereo not drawn)	none
Cc1cc(C)cc(N=Cc2c(C(F)(F)F)nn(C)c2Cl)c1	none
O=C1C=C(NC2CCCC2)CC(c2ccccc2)C1 (stereo not drawn)	none
Cc1c(=O)n(OCc2ccc(Cl)cc2)c2ccccc2[n+]1[O-]	none
CCCNC(=O)c1[nH]c2ccccc2c1Sc1ccc(C)cc1	none
O=C(O)c1cscc1S(=O)(=O)c1ccc(Cl)cc1	none
C=CCN(CC=C)C(=O)c1ccc(I)cc1	none
COC(=O)c1ccc([C@@H]2Nc3c(C)cccc3[C@@H]3C=CC[C@@H]32)cc1	none
COC(=O)C1=C(C)N(c2ccc(N(C)C)cc2)C(C)=C(C(=O)OC)C1c1ccccc1	none
N#Cc1c(-c2ccco2)cc(-c2ccco2)[nH]c1=O	MgrA DNA FP 56
N#CC1=C(N)OC2=C(C(=O)OC2)C1c1c(Cl)cccc1Cl (stereo not drawn)	none
N#CC(C#N)=C(N)/C(C#N)=C/c1ccco1	none
C=C(C)C1Cc2cc3ccc(=O)oc3cc2O1 (stereo not drawn)	none
O=C(c1cc(C2CC2)[nH]n1)n1ccnc1	none
NC(=O)c1ccc(N=Cc2ccc(O)cc2)cc1	none
Cc1ccc(Sc2ncccc2NC(=O)C2CC2)cc1	none
CNC(=O)c1ccc(Cn2c(SCc3ccc(C)cc3)nc3ccncc32)cc1	none
N#Cc1c(-c2ccco2)cc(-c2ccccc2)[nH]c1=O	none
C=CCn1c(-c2cccc(C)c2)nc2ccccc21	none
CC1=NN(c2ccc(Cl)c(C(=O)O)c2)C(=O)/C1=C\c1ccc(-c2ccccc2C(=O)O)o1	none
c1ccc(CSc2nnnn2-c2ccccc2)cc1	none
CC1(C)CC(=O)C2=C(C1)OC(c1cccs1)C(C#N)=C2N (stereo not drawn)	MgrA DNA FP 98.5
COC(=O)c1ccc2c(c1)NC(=O)CO2	none
CCOc1ccc(S(=O)(=O)N(CC(=O)N2CCCCC2)c2ccccc2)cc1	none
CC(C(=O)O)N1C(=O)/C(=C/c2ccco2)SC1=S (stereo not drawn)	none
N/C(=N\OC(=O)c1ccsc1)c1ccc(Br)cc1	none
Cc1cc(C(=O)NCc2ccco2)c(C)o1	none
CCOC(=O)c1c(Cl)c2ccccc2oc1=O	none
COc1cc(/C=C2\NC(=S)NC2=O)ccc1Oc1ccc([N+](=O)[O-])cc1[N+](=O)[O-]	none
